BaF3 tox = parental Ba/F3 cell viability inhibition, counter-screen for JAK2V617F inhibitor project, murine pro-B, CellTiter-Glo luminescence; AID 1486, 2009; CellTiter-Glo ATP luminescence; hit rate 1.1% among 220,000; inhibition, % at 5.6 µM;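 active means inhibition above a per-campaign cutoff, the mean inhibition of all tested compounds plus 3 SD, cut at about 27% in these data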;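 further: 0% = DMSO wells and 100% = JAK Inhibitor I control wells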
APP transl inh = inhibitors of APP translation via 5'UTR reporter, primary screen, APP 5'UTR luciferase, SH-SY5Y cells. inhibition, % at 2 µM. SH-SY5Y APP 5'UTR-luciferase reporter, luminescence. hit rate 0.82% among 190,000;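 active means inhibition above a set limit, derived from the sample mean plus 3 SD, cut at about 45% in these data; inconclusive means one replicate passes the limit while the other fails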
aSyn 5UTR inh = MLPCN primary screen, SNCA 5' untranslated region; alpha-synuclein 5'UTR reporter, inhibitor activity; inhibition, % (tested at 7.5 µM); hit rate 0.82% among 300,000; AID 1813, 2009; in the data active means inhibition above about 60%; inconclusive means no clear call, values can overlap the other calls;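 further: H4 neuroglioblastoma cells stably carrying SNCA 5'UTR luciferase fusion; 0% = DMSO wells and 100% = positive control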
KLF5 inhibitor = KLF5 expression inhibitors, primary screen, DLD-1 cells, luminescence; DLD-1 KLF5 promoter-luciferase reporter; inhibition, % at 5 µM; hit rate 0.23% among 290,000;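 active means inhibition above a per-plate limit of that plate's mean compound inhibition plus 3 SD, cut at about 60% in these data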;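 further: 0% = DMSO wells and 100% = LY294002 at 200 µM; higher means less KLF5 promoter-driven luciferase light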
IEC-6 cytotox = cytotoxicity in IEC-6 intestinal epithelial cells, primary screen, cytotoxicity control for KLF5 inhibitor project, cell-based, luminescence. IEC-6 cytotoxicity, luminescence viability. inhibition, % at 5 µM. hit rate 0.78% among 290,000;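 further: 0% = plate median of test compound wells and 100% = cytotoxic reference compound wells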
Ba/F3 V617F tox = reduced viability of JAK2V617F-dependent Ba/F3 cells, primary screen, JAK2V617F inhibitor project, cell-based, Ba/F3 EpoR-JAK2V617F, luminescence | ATP luminescence | inhibition, % at 5.6 µM | hit rate 1.1% among 220,000;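 active means inhibition above the campaign mean plus 3 SD over all tested compounds, cut at about 24% in these data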;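 further: cytokine-independent growth of Ba/F3 cells driven by EpoR plus mutant JAK2; 0% = DMSO-treated cells and 100% = JAK inhibitor I control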
IEC-6 cytotox cf = cytotoxic compounds in IEC-6 epithelial cells, confirmation, cytotoxicity control, cell-based, luminescence | shares compounds with IEC-6 cytotox | IEC-6 rat intestinal epithelial viability | inhibition, % at 5 µM | hit rate 63% among 1,900;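 further: 0% = vehicle and 100% = reference cytotoxic drug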
Starred values were filed as active, the others as inactive; ? = inconclusive; . = no result shown. Most compounds without a hit are left out; they make up all but 2.2% or so of the library. Unless noted, no stated cut-off is given here; in the data, active means inhibition above about 22%; inactive means the rest.

SMILES	BaF3 tox	APP transl inh	aSyn 5UTR inh	KLF5 inhibitor	IEC-6 cytotox	Ba/F3 V617F tox	IEC-6 cytotox cf
O=C(Cc1ccccc1)Nc1scc(-c2ccccc2)c1C(=O)N1CCOCC1	9	4	18	18	-3	4	.
COc1cc(-c2noc(C)c2C#Cc2ccsc2)cc(OC)c1OC	.	.	69*	57	83*	.	61*
O=C(NCC(c1cccs1)N1CCOCC1)c1ccc(Cl)cc1 (configuration not stated)	.	.	-100	.	.	.	.
Cn1c(=O)[nH]c(=O)c2c1nc([N+](=O)[O-])n2Cc1ccccc1	77*	.	-42	-3	38*	95*	10
Cc1nn2c(NCCN(C)C)c3c(nc2c1-c1ccccc1)CCCC3	4	.	.	-3	25*	7	1
COc1ccc(Cn2c(C3CC3)nc3ccc(NC(=O)c4cccnc4)cc3c2=O)cc1	.	.	-176	-5	37*	.	21
Cc1ccc2c(CNCc3ccccc3)cc(=O)oc2c1	.	.	-65	40	28*	.	29*
COc1ccc(-n2ccn3c(CCC(=O)N4CCN(c5cccc(C)c5C)CC4)nnc3c2=O)cc1	.	.	22	-3	-5	.	.
O=C(Nc1ccc(N2CCCC2)cc1)c1cc(Cl)ccc1Cl	.	.	-241	-28	56*	.	27*
CN(C)CCN(Cc1cc2cc3c(cc2nc1Cl)OCO3)C(=O)c1ccco1	.	.	3	-11	-2	.	.
COC(=O)C(NC(=O)c1ccco1)(Nc1cc(C)ccn1)C(F)(F)F (configuration not stated)	7	-2	-5	-14	52*	6	8
O=c1c2c(nc3nc(NCc4cccc(Cl)c4)[nH]n13)CCC2	6	-28	4	-27	-2	3	.
COc1ccc(C(=O)Nc2ccc(N3CCN(C(=O)c4ccccc4)CC3)cc2)cc1[N+](=O)[O-]	15	-3	3	-44	1	8	.
O=C(Nc1cc(=O)[nH]c(=O)[nH]1)c1cc(Cl)ccc1Cl	.	.	-65	45	45*	.	14
O=c1ccn(-c2cccc(C(F)(F)F)c2)nc1-c1ccn(-c2cccc(Cl)c2)n1	9	-4	13	-17	2	0	.
O=C(NCc1ccccn1)C(C(=O)c1cccc([N+](=O)[O-])c1)n1cc(Cl)ccc1=O (configuration not stated)	-3	6	-18	-21	-6	-3	.
O=C(O)CCc1ccccc1OC(=O)c1ccccc1	-4	.	10	-15	-8	0	.
CCOC(=O)C1CCN(S(=O)(=O)c2c(Cl)ccc3nonc23)CC1	.	.	-309	60	100*	.	41*
Cc1ccc(Sc2ccc(NC(=O)CCl)cc2)cc1C	12	24	44	-13	18	9	.
COc1cc(CC(=O)OCC(=O)c2ccc3c(c2)OCCO3)cc(OC)c1OC	79*	94*	100*	42	88*	72*	56*
CCN(CC)C(=O)CSc1nnc(-c2c[nH]c3ccccc23)o1	.	.	-42	-106	-4	.	.
Cc1nsc2nc3c(F)c(F)c(F)c(F)c3cc12	.	.	-49	-2	29*	.	5
CC(Nc1ncnc2sccc12)c1ccccc1 (configuration not stated)	.	.	45	-8	29*	.	27*
CC1Sc2ccc(S(=O)(=O)N3CCC(C(=O)Nc4ccc(Cl)cc4)CC3)cc2NC1=O (configuration not stated)	.	.	-20	-14	16	.	.
Cc1ccc(Nc2n[nH]c(C)c2[N+](=O)[O-])cc1	6	-54	-221	-146	-4	0	.
SMILES	BaF3 tox	APP transl inh	aSyn 5UTR inh	KLF5 inhibitor	IEC-6 cytotox	Ba/F3 V617F tox	IEC-6 cytotox cf
CCOCCc1c(O)nc(SCC)[nH]c1=O	0	.	8	4	1	-1	.
O=C(O)c1ccc(CSc2nnnn2-c2ccc(F)cc2)cc1	.	.	11	-23	-2	.	.
COc1ccc(C2=Nn3c([n+](C)c4ccccc43)SC2)cc1	77*	13	2	15	30*	100*	24*
CC(C)CN1CCC(=O)N(CCSc2ccccc2)CC1	.	.	-107	-121	-1	.	.
Cc1c(N=C2NN=C(c3c[nH]c4ccccc34)CS2)c(=O)n(-c2ccccc2)n1C	-6	.	2	1	0	-4	.
O=C(CNCc1ccccc1)Nc1ccc(Oc2ccccc2)cc1	52*	-14	20	32	60*	62*	6
O=C(NCc1ccccc1Cl)C1CCC(CNc2nc(=S)[nH]c3ccccc23)CC1 (configuration not stated)	8	-4	17	-15	-1	0	.
O=C(CCN1CCc2ccccc2C1)Nc1cccc(F)c1	6	4	-9	-3	6	4	.
CC1CCCN(C(=O)CN(C)S(=O)(=O)c2cccc3nsnc23)C1 (configuration not stated)	.	.	16	-11	4	.	.
Cc1cccc(Cn2cnc3c(NS(C)(=O)=O)c(C)c(C)cc32)c1	8	-2	15	-21	1	4	.
CC1=Nc2cc(C(=O)NCCN3CCOCC3)ccc2Sc2c(C)ccc(C)c21	.	.	50	14	33*	.	32*
N/C(=N\OC(=O)c1ccc(Cl)cc1[N+](=O)[O-])c1ccccn1	.	.	-165	-111	7	.	.
Cc1cccn2c(=O)c3cc(C(=O)NCCc4ccccc4)c(=N)n(Cc4ccco4)c3nc12	.	.	-27	25	63*	.	-2
NC(=O)c1oc2ccccc2c1NC(=O)c1ccc([N+](=O)[O-])o1	.	.	100*	18	100*	.	57*
CCN(CC)S(=O)(=O)c1ccc2oc(Nc3ccc(OC)cc3)nc2c1	.	.	1	-27	4	.	.
CCN(CC(=O)NCc1ccc(F)cc1)C(=O)/C=C/c1ccc(OC)c(S(=O)(=O)NC(C)C)c1	.	.	63*	48	73*	.	50*
Cc1cccc(-n2c(SCC(=O)Nc3ncc(Cl)cc3Cl)nc3ccccc32)c1	7	17	?	28	67*	2	47*
O=[N+]([O-])c1c(Nc2ccc(O)cc2)cc(Cl)c2nonc12	.	.	47	26	101*	.	68*
COc1ccc(COc2cc(-c3cccc(OC)c3)nc3ccc(NC(=O)c4ccc(N(C)C)cc4)cc23)cc1	75*	11	1	23	49*	76*	15
COCCCNC(=S)Nc1cc2oc3ccccc3c2cc1OC	.	.	0	16	34*	.	22*
